BioA inh: M. tuberculosis BioA enzyme inhibitors, primary screen, biochemical, plate reader, single point, HTS; 7,8-diaminopelargonic acid synthase BioA (Mycobacterium tuberculosis); purified M. tuberculosis BioA enzyme; inhibition, % at 9.99 µM; hit rate 0.096% among 360,000; AID 602481, 2012; in the data active = inhibition above about 40%; inconclusive = no clear call, values can overlap the other calls
PrP 5UTR inh: inhibition of PrP 5' UTR reporter expression | cell-based PrP 5' UTR mRNA reporter, plate reader | AID 488862, 2010 | hit rate 0.35% among 340,000 | inhibition, % (test concentration not listed); in the data active = inhibition above about 52%; also: 0 = median of the neutral control wells
TcdB inh: TcdB glycohydrolase inhibitors, primary screen, biochemical, single point, plate reader; TcdB glycohydrolase enzymatic assay; inhibition, % at 9.99 µM; hit rate 0.24% among 350,000; AID 652162, 2013; in the data active = inhibition above about 10%
FadD28 FP inh: inhibitors of FadD28 bisubstrate probe binding, primary screen, biochemical, fluorescence polarization, single point. inhibition, % at 12.5 µM. Mycobacterium tuberculosis FadD28 fatty-acid-AMP ligase. hit rate 0.22% among 360,000; in the data active = inhibition above about 8.5%, passing the limit was not always enough; inconclusive = no clear call, values can overlap the other calls
Y pestis TopoI: Yersinia pestis topoisomerase I inhibitors, primary screen, biochemical, cleavage product accumulation, plate reader, single point. activity, % at 10 µM. AID 504884, 2011. hit rate 0.064% among 360,000. Y. pestis Topo-I cleavage product accumulation. DNA topoisomerase I (Yersinia pestis CO92); in the data active = activity above about 50%, passing the limit was not always enough; inconclusive = no clear call, values can overlap the other calls
PfHsp40 yeast: rescue of yeast from PfHsp40 toxicity, primary screen, S. cerevisiae, ATP luminescence; S. cerevisiae expressing PfHsp40, growth rescue; growth rescue, % at 12.5 µM; hit rate 0.68% among 340,000; in the data active = growth rescue above about 28%, passing the limit was not always enough; inconclusive = no clear call, values can overlap the other calls;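 also: yeast W303a lacking pdr1 and pdr3 grown in galactose medium; growth measured after three days at 30 °C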
An asterisk follows results filed as active; ? = inconclusive; . = not tested or not shown. Hits are enriched below; roughly 1.2% of the tested compounds scored in any of these assays.

SMILES | BioA inh | PrP 5UTR inh | TcdB inh | FadD28 FP inh | Y pestis TopoI | PfHsp40 yeast
c1ccc(CN2CN=C(Nc3nc4ccccc4s3)NC2)cc1 | -8 | -17 | . | 0 | 6 | -1
Cc1ccc(NC(=O)CSc2ccc(-c3ccccn3)nn2)c(C)c1 | -2 | -13 | 0 | 0 | 9 | 105*
O=c1n(Cc2ccc(Cl)cc2)c2sc3c(c2c2ncnn12)CCCC3 | 13 | -12 | . | 1 | 57* | 23
CNC[C@@H]1OCCCC[C@H](C)Oc2ccc(NS(=O)(=O)c3c(C)noc3C)cc2C(=O)N([C@@H](C)CO)C[C@@H]1C | -1 | . | . | . | . | .
Cc1cc2c(=Cc3ccc(N(C)C)cc3)c3ccccc3n2[n+]1C | . | -22 | 0 | -3 | -35 | 180*
Cc1ccc(-c2nc(Nc3cccc(O)c3)c3ccccc3n2)cc1 | 0 | -13 | 3 | -12 | -30 | 30*
COC(=O)C1=C(C)NC(C)=C(C(=O)OC)C1c1ccccc1[N+](=O)[O-] | 0 | 11 | 1 | 2 | 2 | 37*
O=C(Nc1nnc(C(F)(F)F)s1)c1ccc(Br)s1 | -2 | -39 | 17* | -1 | 3 | -2
O=S(=O)(c1ccc(S(=O)(=O)N(Cc2ccccc2)Cc2ccco2)cc1)N1CCCC1 | -1 | -4 | 0 | -1 | 3 | 0
Cc1cc(-c2ccc(Cl)cc2Cl)c(C#N)c(=O)[nH]1 | -3 | 29 | 0 | -4 | 2 | -1
COCC(=O)NC[C@H]1[C@H](c2ccc(C3=CCCC3)cc2)[C@@H](CO)N1C(C)=O | 11 | . | -1 | . | . | .
CNC1=C(N(C(C)=O)c2ccc(Br)cc2)C(=O)c2ccccc2C1=O | . | -44 | . | 0 | -11 | 77*
COc1ccc(-c2nc3ccccc3n2Cc2ccccc2)cc1 | 0 | -7 | . | -3 | 11 | 1
CCCC#Cc1cnc2c(c1)C(=O)N([C@H](C)CO)C[C@@H](C)[C@@H](CN(C)Cc1ccc(F)cc1)O2 | 2 | . | 1 | . | . | .
CC1CCC/C(=C\Nc2ccc(C(=O)O)c(O)c2)C1=O (stereo not given) | . | -51 | 0 | 4 | 0 | -1
COc1ccc(CC(=O)Nc2nnc(SCc3ccccc3)s2)cc1S(=O)(=O)N1CCOCC1 | -2 | -17 | . | 13* | 27 | 0
CN1CCN(C(=O)C[C@@H]2CC[C@@H]3[C@H](COC[C@@H](O)CN3C(=O)C3CCOCC3)O2)CC1 | -4 | . | -2 | . | . | .
CCCN(C)C[C@@H]1Oc2cc(C#C[C@@H](C)O)ccc2S(=O)(=O)N([C@@H](C)CO)C[C@@H]1C | 1 | . | -1 | . | . | .
C[C@@H]1CCCCO[C@@H](CN(C)C(=O)Cc2ccccc2)[C@H](C)CN([C@@H](C)CO)C(=O)c2cc(NS(=O)(=O)c3ccc(F)cc3)ccc2O1 | 1 | . | . | . | . | .
N#Cc1c2ccc(O)cc2n2ccccc12 | . | -7 | -31 | -1 | -19 | 55*
Nc1ccc(N=Nc2ccc(O)cc2)c(N)n1 | . | -79 | 20* | 0 | -13 | 2
CCOc1ccccc1OCCn1ncc2ccc(OC)c(OC)c2c1=O | -2 | -16 | . | -5 | 1 | 0
Cc1cc(C)c(S(=O)(=O)N2CCC(C(=O)NCc3ccc(Cl)cc3Cl)CC2)c(C)c1 | -4 | -8 | . | -2 | -10 | 38*
O=C(Nc1ccc2c(c1)CCC2)c1cc2ccccc2o1 | -2 | -137 | 2 | -7 | 10 | 132*
Cn1c(-c2ccc(F)c(F)c2)cc2onc(-c3ccccc3)c2c1=O | -1 | -59 | 10* | -1 | -1 | -1
COc1ccccc1OCCn1cc(/C=C(\C#N)C(=O)NCc2ccco2)c2ccccc21 | -1 | -4 | . | -2 | 13 | -1
Cc1ccc(-c2nc3ccc(Cl)cc3c(=O)n2O)cc1 | 0 | -6 | -2 | 0 | 3 | 355*
O=c1oc(-c2ccccc2)cc(Cl)c1Cl | -1 | -28 | 0 | -1 | 5 | 556*
CSc1nsc2nc(=O)c(/C=C3\C=Nc4ccccc43)c(N)n12 | -1 | -17 | -1 | 14* | -8 | 3
Cc1csc(NC(=O)CSc2nnc(NC(=O)NC(C)(C)C)s2)n1 | -1 | -12 | 1 | 12* | -2 | 2
